Data reported in PMC7862700, “An all-to-all approach to the identification of sequence-specific readers for epigenetic DNA modifications on cytosine”.

Columns and labels:
Experiment in all cases: DAPPL (digital affinity profiling via proximity ligation, sequencing); 10 mM Tris-HCl pH 7.5, 50 mM NaCl, 1 mM DTT, 4% glycerol, room temperature, 30 min; GST-TFs on glutathione beads, 16-mer random dsDNA library, 0.1% formaldehyde crosslink after washing; high values mean tight binding
Details in all cases: protein: recombinant; tags: N-terminal GST; dsDNA, one strand shown
FLI1 = biological target: T1, FLI1 (Homo sapiens, UniProt Q01543 1-452)
T1 sequence: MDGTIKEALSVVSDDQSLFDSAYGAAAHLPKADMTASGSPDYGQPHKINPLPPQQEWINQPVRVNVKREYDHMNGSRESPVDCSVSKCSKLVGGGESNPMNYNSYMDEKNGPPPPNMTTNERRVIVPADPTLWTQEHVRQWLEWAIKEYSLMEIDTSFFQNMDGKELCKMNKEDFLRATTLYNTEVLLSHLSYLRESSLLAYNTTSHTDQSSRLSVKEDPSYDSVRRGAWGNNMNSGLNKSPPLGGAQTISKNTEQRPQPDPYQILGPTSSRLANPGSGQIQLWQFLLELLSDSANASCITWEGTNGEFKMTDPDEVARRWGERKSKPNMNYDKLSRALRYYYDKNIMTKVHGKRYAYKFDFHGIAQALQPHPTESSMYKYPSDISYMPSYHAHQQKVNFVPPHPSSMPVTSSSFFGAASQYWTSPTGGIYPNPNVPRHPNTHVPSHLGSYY
Method in brief: (§1)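 Human transcription factors carrying a GST fusion were produced in yeast, bound to glutathione beads, tagged with DNA barcodes and pooled together with a tag-only sample. Each pool was held with 200 nmole of a random double-stranded 16-mer DNA library in Tris/NaCl/DTT/glycerol buffer for 30 min at room temperature, then washed, crosslinked in 0.1% formaldehyde, proximity-ligated with BsaI/T4 ligase (1 h, 37 °C), PCR-amplified and sequenced on an Illumina NextSeq500. Binding signal is the read frequency of each hexamer for a given factor divided by its frequency in the tag-only sample.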

ELK1 = biological target: T2, ELK1 (Homo sapiens, UniProt P19419 1-428)
T2 sequence: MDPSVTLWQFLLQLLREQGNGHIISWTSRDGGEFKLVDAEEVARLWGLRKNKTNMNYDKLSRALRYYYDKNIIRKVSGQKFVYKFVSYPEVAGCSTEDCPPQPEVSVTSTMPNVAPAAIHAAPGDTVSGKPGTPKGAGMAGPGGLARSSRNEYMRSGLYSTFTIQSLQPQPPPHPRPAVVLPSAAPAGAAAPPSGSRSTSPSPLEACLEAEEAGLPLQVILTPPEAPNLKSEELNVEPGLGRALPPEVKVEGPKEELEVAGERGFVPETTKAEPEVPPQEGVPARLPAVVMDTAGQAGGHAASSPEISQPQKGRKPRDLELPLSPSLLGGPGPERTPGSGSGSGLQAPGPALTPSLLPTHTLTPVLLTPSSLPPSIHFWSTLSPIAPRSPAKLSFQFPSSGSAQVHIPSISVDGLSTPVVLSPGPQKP
Method in brief: as §1

GABPA = biological target: T3, GABPA (Homo sapiens, UniProt Q06546 1-454)
T3 sequence: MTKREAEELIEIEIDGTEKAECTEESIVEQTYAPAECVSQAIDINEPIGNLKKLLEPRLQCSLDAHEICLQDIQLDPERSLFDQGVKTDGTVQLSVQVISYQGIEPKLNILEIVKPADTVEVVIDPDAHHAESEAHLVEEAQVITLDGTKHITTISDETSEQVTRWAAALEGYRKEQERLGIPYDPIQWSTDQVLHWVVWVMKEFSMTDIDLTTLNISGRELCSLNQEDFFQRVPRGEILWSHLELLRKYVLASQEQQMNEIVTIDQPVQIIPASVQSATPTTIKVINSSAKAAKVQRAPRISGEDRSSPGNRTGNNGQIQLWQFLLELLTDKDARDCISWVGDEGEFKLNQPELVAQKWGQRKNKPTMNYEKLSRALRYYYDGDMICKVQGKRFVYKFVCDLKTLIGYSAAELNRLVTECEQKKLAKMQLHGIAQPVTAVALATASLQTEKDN
Method in brief: as §1

ERG = biological target: T4, ERG (Homo sapiens, UniProt P11308 1-479)
T4 sequence: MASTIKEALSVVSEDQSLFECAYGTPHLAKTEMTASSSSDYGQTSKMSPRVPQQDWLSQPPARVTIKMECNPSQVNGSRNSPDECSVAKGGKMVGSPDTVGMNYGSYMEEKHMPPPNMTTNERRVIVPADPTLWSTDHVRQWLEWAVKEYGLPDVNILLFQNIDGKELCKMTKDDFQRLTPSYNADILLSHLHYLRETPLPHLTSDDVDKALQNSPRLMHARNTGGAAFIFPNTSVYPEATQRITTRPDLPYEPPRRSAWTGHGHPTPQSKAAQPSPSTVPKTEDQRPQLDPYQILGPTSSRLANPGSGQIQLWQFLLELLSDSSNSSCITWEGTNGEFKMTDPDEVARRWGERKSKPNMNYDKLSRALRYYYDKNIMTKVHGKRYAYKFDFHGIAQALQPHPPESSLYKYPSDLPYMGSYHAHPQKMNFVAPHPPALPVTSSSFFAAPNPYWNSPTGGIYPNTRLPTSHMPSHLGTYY
Method in brief: as §1

ELF1 = ELF1 (Homo sapiens, UniProt P32519 1-619)
Sequence of ELF1 (P32519 whole entry): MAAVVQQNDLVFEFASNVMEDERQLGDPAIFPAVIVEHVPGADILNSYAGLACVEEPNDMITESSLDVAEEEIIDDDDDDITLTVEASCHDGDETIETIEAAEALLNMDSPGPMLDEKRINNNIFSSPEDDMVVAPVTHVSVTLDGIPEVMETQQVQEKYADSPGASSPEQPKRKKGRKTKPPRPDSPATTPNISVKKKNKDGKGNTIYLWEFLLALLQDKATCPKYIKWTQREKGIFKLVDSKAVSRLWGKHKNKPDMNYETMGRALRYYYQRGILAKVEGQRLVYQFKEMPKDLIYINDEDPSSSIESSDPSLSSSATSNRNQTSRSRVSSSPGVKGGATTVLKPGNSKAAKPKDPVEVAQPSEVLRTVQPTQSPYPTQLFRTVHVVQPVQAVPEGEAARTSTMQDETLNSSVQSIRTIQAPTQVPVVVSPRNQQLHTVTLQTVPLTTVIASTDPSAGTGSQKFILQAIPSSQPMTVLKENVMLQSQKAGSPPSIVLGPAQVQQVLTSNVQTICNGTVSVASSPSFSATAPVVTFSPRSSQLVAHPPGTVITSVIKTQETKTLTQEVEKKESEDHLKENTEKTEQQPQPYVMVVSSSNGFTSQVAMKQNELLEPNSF
Method in brief: as §1

SPI1 = SPI1 (Homo sapiens, UniProt P17947 1-270)
Method in brief: as §1

SPIB = SPIB (Homo sapiens, UniProt Q01892 1-262)
Sequence of SPIB (Q01892 whole entry): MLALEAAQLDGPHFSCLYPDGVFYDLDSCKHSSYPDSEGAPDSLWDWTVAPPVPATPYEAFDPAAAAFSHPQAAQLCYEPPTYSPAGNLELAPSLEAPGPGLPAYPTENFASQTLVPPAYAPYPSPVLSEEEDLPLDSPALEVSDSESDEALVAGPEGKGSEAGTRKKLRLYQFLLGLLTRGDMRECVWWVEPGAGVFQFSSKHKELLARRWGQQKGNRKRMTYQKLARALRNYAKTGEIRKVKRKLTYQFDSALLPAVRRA
Method in brief: as §1

FEV = biological target: T5, FEV (Homo sapiens, UniProt Q99581 1-238)
T5 sequence: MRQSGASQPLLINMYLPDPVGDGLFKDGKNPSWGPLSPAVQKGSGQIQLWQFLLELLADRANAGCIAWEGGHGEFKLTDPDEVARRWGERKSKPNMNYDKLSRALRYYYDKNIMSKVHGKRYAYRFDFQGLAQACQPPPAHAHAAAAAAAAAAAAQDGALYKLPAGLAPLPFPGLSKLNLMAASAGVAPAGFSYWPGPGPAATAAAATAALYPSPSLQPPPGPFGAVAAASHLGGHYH
Method in brief: as §1

ETV5 = ETV5 (Homo sapiens, UniProt P41161 1-510)
Sequence of ETV5 (P41161 whole entry): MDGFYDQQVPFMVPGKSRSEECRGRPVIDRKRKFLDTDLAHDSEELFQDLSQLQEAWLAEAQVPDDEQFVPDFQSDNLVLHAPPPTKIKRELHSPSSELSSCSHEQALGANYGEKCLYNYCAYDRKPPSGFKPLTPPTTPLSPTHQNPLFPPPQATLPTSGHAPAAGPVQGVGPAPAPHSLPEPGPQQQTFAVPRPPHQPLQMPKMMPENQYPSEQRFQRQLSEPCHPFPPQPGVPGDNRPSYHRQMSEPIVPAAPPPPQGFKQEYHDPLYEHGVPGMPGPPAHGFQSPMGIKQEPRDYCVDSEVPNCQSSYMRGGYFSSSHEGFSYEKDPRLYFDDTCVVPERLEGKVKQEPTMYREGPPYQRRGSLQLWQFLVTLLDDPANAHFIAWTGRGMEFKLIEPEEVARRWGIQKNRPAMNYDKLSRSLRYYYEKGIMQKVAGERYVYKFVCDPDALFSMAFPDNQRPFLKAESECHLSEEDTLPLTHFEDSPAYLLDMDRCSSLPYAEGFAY
Method in brief: as §1

SPIC = biological target: T6, SPIC (Homo sapiens, UniProt Q8N5J4 1-248)
T6 sequence: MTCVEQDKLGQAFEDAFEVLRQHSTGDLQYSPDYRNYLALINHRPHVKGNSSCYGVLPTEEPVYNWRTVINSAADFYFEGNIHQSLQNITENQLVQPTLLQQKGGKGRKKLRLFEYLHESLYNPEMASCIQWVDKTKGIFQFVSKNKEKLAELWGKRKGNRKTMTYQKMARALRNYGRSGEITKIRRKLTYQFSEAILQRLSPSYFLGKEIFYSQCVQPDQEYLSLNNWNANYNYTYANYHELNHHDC
Method in brief: as §1

ELF4 = ELF4 (Homo sapiens, UniProt Q99607 1-663)
Sequence of ELF4 (Q99607 whole entry): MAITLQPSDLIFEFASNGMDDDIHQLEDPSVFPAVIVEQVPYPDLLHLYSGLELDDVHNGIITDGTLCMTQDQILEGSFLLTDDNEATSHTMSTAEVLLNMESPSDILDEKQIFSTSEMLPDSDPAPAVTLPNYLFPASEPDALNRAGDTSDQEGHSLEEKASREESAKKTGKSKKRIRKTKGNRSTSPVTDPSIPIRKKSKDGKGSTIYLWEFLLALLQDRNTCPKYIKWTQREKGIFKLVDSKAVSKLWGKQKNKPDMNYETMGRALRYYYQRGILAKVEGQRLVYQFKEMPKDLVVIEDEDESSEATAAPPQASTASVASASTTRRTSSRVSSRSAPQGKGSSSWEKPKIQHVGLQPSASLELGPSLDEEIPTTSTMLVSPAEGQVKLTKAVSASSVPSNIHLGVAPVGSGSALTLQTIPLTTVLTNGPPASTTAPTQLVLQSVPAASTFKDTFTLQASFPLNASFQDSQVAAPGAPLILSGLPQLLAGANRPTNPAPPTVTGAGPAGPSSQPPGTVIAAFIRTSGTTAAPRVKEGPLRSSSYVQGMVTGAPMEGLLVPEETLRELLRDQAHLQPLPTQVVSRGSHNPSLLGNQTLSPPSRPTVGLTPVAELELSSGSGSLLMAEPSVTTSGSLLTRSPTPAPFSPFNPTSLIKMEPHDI
Method in brief: as §1

ELK4 = biological target: T7, ELK4 (Homo sapiens, UniProt P28324-2 1-405)
T7 sequence: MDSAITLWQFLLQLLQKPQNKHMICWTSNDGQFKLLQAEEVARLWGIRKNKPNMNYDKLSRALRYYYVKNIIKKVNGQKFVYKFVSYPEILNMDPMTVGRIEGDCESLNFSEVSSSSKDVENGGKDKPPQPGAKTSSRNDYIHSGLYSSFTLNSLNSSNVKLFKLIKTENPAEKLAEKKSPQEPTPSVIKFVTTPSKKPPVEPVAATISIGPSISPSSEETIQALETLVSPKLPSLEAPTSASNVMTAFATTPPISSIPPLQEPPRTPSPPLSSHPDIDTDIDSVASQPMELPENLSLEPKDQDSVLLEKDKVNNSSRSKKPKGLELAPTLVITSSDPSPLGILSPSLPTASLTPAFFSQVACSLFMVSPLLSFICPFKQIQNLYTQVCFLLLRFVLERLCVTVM
Method in brief: as §1

ETV2 = biological target: T8, ETV2 (Homo sapiens, UniProt O00321 1-342)
T8 sequence: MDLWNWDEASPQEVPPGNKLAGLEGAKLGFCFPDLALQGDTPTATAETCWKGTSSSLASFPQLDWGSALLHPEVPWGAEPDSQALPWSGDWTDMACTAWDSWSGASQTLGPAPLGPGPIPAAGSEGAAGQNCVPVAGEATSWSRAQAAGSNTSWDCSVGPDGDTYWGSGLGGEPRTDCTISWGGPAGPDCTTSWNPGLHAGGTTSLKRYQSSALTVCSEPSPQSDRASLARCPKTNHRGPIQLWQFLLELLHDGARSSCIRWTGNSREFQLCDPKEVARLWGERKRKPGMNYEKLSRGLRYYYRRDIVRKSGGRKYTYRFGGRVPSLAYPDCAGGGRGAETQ
Method in brief: as §1

ELF3 = biological target: T9, ELF3 (Homo sapiens, UniProt P78545 1-371)
T9 sequence: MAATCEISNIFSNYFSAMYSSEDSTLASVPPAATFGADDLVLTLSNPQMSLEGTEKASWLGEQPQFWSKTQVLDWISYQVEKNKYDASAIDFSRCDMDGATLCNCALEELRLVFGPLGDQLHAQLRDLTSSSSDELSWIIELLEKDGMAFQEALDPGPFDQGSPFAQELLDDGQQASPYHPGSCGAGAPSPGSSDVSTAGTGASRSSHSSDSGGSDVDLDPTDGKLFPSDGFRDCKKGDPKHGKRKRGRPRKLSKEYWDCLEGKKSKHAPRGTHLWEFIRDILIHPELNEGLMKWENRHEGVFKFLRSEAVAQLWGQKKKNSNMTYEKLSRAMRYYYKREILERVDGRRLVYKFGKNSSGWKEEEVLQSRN
Method in brief: as §1

ETV1 = ETV1 (Homo sapiens, UniProt P50549 1-477)
Sequence of ETV1 (P50549 whole entry): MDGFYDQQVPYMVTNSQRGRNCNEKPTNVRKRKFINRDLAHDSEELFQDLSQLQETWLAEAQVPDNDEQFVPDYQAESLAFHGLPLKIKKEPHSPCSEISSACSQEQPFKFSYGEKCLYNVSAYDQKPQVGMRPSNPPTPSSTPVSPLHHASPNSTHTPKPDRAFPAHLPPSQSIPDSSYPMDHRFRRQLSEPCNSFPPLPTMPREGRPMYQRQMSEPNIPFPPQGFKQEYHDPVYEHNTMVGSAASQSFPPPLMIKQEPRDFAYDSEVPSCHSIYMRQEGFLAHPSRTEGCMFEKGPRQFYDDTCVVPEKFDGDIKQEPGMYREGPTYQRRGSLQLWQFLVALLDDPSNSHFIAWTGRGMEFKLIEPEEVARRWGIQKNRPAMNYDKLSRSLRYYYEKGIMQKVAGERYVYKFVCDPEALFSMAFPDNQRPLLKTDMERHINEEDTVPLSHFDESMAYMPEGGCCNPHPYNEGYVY
Method in brief: as §1

EHF = biological target: T10, EHF (Homo sapiens, UniProt Q9NZC4 1-300)
T10 sequence: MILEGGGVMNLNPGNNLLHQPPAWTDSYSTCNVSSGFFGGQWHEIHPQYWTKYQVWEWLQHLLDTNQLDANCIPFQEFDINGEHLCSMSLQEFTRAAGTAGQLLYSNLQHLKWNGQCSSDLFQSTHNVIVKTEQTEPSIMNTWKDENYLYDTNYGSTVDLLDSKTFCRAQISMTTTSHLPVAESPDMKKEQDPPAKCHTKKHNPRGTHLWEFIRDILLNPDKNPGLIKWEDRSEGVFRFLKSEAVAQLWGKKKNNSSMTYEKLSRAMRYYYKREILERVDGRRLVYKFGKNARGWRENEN
Method in brief: as §1

ELK3 = biological target: T11, ELK3 (Homo sapiens, UniProt P41970 1-407)
T11 sequence: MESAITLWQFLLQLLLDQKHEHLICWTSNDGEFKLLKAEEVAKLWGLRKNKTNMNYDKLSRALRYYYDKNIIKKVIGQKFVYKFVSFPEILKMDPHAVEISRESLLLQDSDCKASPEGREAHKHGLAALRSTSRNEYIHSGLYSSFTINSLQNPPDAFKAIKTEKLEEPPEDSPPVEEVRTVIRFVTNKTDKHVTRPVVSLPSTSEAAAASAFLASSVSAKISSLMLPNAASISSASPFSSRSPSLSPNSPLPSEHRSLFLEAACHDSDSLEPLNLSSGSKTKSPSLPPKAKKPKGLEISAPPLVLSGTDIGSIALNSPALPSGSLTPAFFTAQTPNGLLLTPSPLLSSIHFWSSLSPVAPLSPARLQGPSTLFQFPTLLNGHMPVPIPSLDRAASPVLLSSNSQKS
Method in brief: as §1

Sequence	binding signal (FLI1)	binding signal (ELK1)	binding signal (GABPA)	binding signal (ERG)	binding signal (ELF1)	binding signal (SPI1)	binding signal (SPIB)	binding signal (FEV)	binding signal (ETV5)	binding signal (SPIC)	binding signal (ELF4)	binding signal (ELK4)	binding signal (ETV2)	binding signal (ELF3)	binding signal (ETV1)	binding signal (EHF)	binding signal (ELK3)
TGACTG	1.13 fold enrichment (6-mer frequency, TF over GST control)	1.09 fold enrichment (6-mer frequency, TF over GST control)	1.16 fold enrichment (6-mer frequency, TF over GST control)	1.01 fold enrichment (6-mer frequency, TF over GST control)	1.05 fold enrichment (6-mer frequency, TF over GST control)	1.1 fold enrichment (6-mer frequency, TF over GST control)	1.11 fold enrichment (6-mer frequency, TF over GST control)	1.05 fold enrichment (6-mer frequency, TF over GST control)	1.03 fold enrichment (6-mer frequency, TF over GST control)	1.03 fold enrichment (6-mer frequency, TF over GST control)	1.09 fold enrichment (6-mer frequency, TF over GST control)	1.16 fold enrichment (6-mer frequency, TF over GST control)	1.09 fold enrichment (6-mer frequency, TF over GST control)	1.04 fold enrichment (6-mer frequency, TF over GST control)	1.03 fold enrichment (6-mer frequency, TF over GST control)		
ACACCC	1.18 fold enrichment (6-mer frequency, TF over GST control)	1.16 fold enrichment (6-mer frequency, TF over GST control)	1.16 fold enrichment (6-mer frequency, TF over GST control)	1.11 fold enrichment (6-mer frequency, TF over GST control)	1.09 fold enrichment (6-mer frequency, TF over GST control)		1.17 fold enrichment (6-mer frequency, TF over GST control)	1.08 fold enrichment (6-mer frequency, TF over GST control)	1.08 fold enrichment (6-mer frequency, TF over GST control)	1.19 fold enrichment (6-mer frequency, TF over GST control)	1.07 fold enrichment (6-mer frequency, TF over GST control)	1.05 fold enrichment (6-mer frequency, TF over GST control)	1.07 fold enrichment (6-mer frequency, TF over GST control)	1.01 fold enrichment (6-mer frequency, TF over GST control)	1.14 fold enrichment (6-mer frequency, TF over GST control)	1.11 fold enrichment (6-mer frequency, TF over GST control)	1.08 fold enrichment (6-mer frequency, TF over GST control)
